Rows were chosen to be rich in hits. Some 2.3% of all compounds tested hit in one or more screens of this group.
Tau fil binding: tau filament binding; recombinant tau filaments, thioflavin S fluorescence, 15 h; filaments grown with octadecylsulfate alongside compound; Potency, µM (titrated, usually from 57.1 µM), for the others: at the highest dose activity change, negative = inhibition; actives 2% (n = 71,000);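 note: potency is the fitted concentration of half-maximal effect; % is set by controls: 0 for no effect and ±100 for the full control effect; actives lower thioflavin S fluorescence by blocking filaments or displacing dye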
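Thioflavine S fluorescence (ex 450, em 510 nm) reports filaments formed from 1 uM human tau plus 30 uM ODS over 15 h at 37 C (10 mM HEPES pH 7.4, 100 mM NaCl, 5 mM DTT); compounds displacing dye or blocking filaments lower signal.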
Hsp90 Hop PPI: changes Hsp90-Hop TPR2A binding signal, up or down; AlphaScreen TPR2A-His6 binding biotin-Hsp90 C-terminal peptide; Potency, µM (series often up to 57 µM), for inactives: at the highest dose activity change, negative = inhibition; actives 0.44% (n = 71,000); AID 595; active = well fitted curve in either direction with a large enough effect; inconclusive = small, poorly fitted or top-dose-only effect, or another doubt; note: potency is the fitted concentration of half-maximal effect; % is set by controls: 0 for no effect and ±100 for the full control effect
DNA Pol III inh: blocks replication by bacterial DNA polymerase III holoenzyme; actives 0.25% (n = 71,000); Potency, µM (titrated, usually from 57.1 µM), for the others: top-dose activity change, negative = inhibition; AID 603; reconstituted DNA polymerase III holoenzyme replication, biochemical; note: potency is the fitted concentration of half-maximal effect; % is set by controls: 0 for no effect and ±100 for the full control effect
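Reconstituted *E. coli* holoenzyme (0.35 nM Pol III, 1 nM beta, 154 nM SSB, 2 nM primase) was preincubated with compound for 15 min at RT. Synthesis on 1.4 nM ssM13Gori ran 35 min, then was stopped with PicoGreen/EDTA and read as dsDNA fluorescence.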
BRCT PPI green: blocks human BRCA1 BRCT binding to phosphopeptide, green readout. P38398. BRCA1 BRCT-phosphopeptide binding, green fluorescence polarization. Potency, µM (doses to about 76.9 µM), for the others: at the highest dose activity change, negative = inhibition, most hits filed as inhibitors. actives 0.05% (n = 75,000). AID 875;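 note: potency is the fitted concentration of half-maximal effect; plate controls were peptide without protein for full effect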
Target sequence (P38398 whole entry, looked up): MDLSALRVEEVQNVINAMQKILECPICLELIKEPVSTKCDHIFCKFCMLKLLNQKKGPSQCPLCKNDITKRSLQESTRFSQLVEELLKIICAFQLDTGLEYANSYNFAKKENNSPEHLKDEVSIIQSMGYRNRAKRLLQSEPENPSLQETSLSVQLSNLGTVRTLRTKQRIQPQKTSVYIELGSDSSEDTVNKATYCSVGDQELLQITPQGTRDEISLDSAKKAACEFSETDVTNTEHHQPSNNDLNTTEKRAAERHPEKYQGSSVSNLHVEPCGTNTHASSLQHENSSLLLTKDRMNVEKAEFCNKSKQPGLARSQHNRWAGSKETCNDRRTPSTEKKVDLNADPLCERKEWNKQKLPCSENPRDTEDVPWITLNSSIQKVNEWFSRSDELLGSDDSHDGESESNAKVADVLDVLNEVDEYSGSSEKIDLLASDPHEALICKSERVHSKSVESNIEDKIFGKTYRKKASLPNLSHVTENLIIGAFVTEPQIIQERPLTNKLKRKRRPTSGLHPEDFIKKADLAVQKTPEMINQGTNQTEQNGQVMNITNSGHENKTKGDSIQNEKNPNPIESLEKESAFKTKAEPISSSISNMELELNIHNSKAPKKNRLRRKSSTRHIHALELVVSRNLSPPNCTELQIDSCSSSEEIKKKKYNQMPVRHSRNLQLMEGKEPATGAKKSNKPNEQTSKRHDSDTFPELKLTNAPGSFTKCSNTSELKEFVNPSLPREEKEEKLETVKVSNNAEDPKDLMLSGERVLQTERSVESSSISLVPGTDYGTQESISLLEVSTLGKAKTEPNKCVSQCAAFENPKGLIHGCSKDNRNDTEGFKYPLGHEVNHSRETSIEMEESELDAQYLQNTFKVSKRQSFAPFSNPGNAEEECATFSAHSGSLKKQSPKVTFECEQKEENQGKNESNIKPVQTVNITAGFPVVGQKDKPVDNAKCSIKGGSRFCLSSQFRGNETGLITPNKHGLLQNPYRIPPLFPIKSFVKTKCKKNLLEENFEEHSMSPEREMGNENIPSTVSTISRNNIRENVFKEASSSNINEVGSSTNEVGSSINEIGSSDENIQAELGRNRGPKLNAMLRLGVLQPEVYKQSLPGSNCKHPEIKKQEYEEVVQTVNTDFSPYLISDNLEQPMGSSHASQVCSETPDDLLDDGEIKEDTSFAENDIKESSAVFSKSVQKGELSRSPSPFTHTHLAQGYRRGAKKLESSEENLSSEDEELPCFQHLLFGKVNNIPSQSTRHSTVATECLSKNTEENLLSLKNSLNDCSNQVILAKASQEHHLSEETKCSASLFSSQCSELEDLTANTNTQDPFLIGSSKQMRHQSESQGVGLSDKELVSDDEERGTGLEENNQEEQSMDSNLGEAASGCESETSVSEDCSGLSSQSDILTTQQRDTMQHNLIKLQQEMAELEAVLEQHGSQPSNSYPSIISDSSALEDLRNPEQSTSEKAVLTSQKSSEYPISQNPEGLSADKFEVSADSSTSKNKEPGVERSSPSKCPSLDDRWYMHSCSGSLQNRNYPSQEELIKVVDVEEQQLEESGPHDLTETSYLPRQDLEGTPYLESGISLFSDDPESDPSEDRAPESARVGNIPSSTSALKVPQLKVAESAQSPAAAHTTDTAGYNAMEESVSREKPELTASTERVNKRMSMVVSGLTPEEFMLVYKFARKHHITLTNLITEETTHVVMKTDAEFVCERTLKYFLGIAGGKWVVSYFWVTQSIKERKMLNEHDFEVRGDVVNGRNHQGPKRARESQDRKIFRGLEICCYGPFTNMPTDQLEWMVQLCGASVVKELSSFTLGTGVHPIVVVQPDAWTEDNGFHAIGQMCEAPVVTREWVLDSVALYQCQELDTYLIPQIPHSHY
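Fluorescence polarization: His-tagged BRCT (~35 kDa BRCA1 C-terminus, 250 nM) bound to 100 nM fluorescein-labeled phosphorylated 10-aa BACH1 peptide, pH 7.3 phosphate buffer with DTT and Tween 20. Compounds incubated 12 min at room temperature; inhibition read as lowered polarization.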
BRCT PPI red: inhibitors of human BRCA1 BRCT-phosphoprotein interaction (red fluorophore); Potency, µM (titrated, usually from 76.9 µM), for the others: at the top dose activity change, negative = inhibition, most hits filed as inhibitors; P38398; actives 0.03% (n = 75,000); AID 892; BRCT-phosphopeptide binding, red fluorescence polarization; note: % is set by controls: 0 for no effect and ±100 for the full control effect
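Rhodamine-labelled pBACH1 10-mer (100 nM) bound to BRCT domain (100 nM) at pH 7.3; compounds incubated 12 min room temperature, polarization read. Free peptide defines full inhibition; unlabelled decapeptide titrated as control.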
TsaE inh: inhibitors of E. coli YjeE (TsaE). P0AF67. purified YjeE enzyme, qHTS inhibition assay. Potency, µM. actives 0.05% (n = 71,000). AID 605
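Fluorescence polarization of a BODIPY Texas Red–ADP probe (2 uM) bound to purified YjeE (10 uM) was read after 15 min room-temperature incubation with compounds. Loss of polarization marks inhibitors; ADP serves as titrated control.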
Hsp90 TPR2A CRC: confirmation and counter-screen of Hsp90 TPR2A co-chaperone interaction disrupters; actives 100% (n = 45); shares compounds with Hsp90 Hop PPI; AlphaScreen TPR2A-His6 / biotin-Hsp90 peptide binding; activity, negative = inhibition, % at 40 µM or 46 µM, hits read low;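 active = compound lowering the Hsp90 and TPR2A binding signal, whether or not the linker counterscreen also flagged it as an artifact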
Active calls of the source: *; [ ] = dose if it differs, or a comment. Unless noted, calls come from the whole dose curve; as a rule, active = well fitted curve in the direction sought with a large enough effect; inconclusive = small, poorly fitted or top-dose-only effect, or another doubt; inactive = no such curve, though single readings can be large; an effect the other way counts as inactive or inconclusive.

What do the screens show for `Cn1cccc1C(=O)Nc1nc(-c2ccccn2)cs1`?
Tau fil binding: inconclusive; Hsp90 Hop PPI: 6.3µM*; DNA Pol III inh: -6%; BRCT PPI green: -1%; BRCT PPI red: -1%; TsaE inh: inactive; Hsp90 TPR2A CRC: -100*[alpha-screen platform artifact]

Results for CC(C)C[C@@H](CC(=O)N[C@@H](CCC(=O)O)CC(=O)O)NC(=O)[C@@H]1CCCC[C@H]1NC(=O)C[C@H](CCCN)NC(=O)C[C@H](Cc1ccccc1)NC(=O)[C@@H]1CNCC[C@H]1N ?
Tau fil binding: -6%; Hsp90 Hop PPI: -4%; DNA Pol III inh: -3%; TsaE inh: inactive

What do the screens show for `Brc1ccc(-c2nn3c(-c4ccccn4)nnc3s2)o1`?
Tau fil binding: inconclusive; Hsp90 Hop PPI: 7.9µM*; DNA Pol III inh: inconclusive; BRCT PPI green: 1%; BRCT PPI red: -2%; TsaE inh: inactive; Hsp90 TPR2A CRC: -99*[alpha-screen platform artifact]

How did c1nc(N2CCCC2)c2[nH]cnc2n1 do in these assays?
Tau fil binding: 2%; Hsp90 Hop PPI: 1%; DNA Pol III inh: -1%; BRCT PPI green: -2%; BRCT PPI red: -1%; TsaE inh: inactive

Results for CCN(CC)C(=O)c1sc2nc(-c3ccccn3)[nH]c(=O)c2c1C ?
Tau fil binding: -35%; Hsp90 Hop PPI: 7.9µM*; DNA Pol III inh: -4%; BRCT PPI green: 2%; BRCT PPI red: -1%; TsaE inh: inactive; Hsp90 TPR2A CRC: -99*[alpha-screen platform artifact]

How did C[C@H]1C[C@H]2[C@H]3CCC4=CC(=O)C=C[C@@]4(C)[C@]3(F)[C@H](O)C[C@]2(C)[C@@]1(O)C(=O)COP(=O)(O)O do in these assays?
Tau fil binding: -1%[11.4 µM]; Hsp90 Hop PPI: 2%[11 µM]; DNA Pol III inh: -6%[11.4 µM]; BRCT PPI green: -1%[15.4 µM]; BRCT PPI red: -3%[15.4 µM]; TsaE inh: inactive

What do the screens show for `Cn1cc(-c2nc3cncnc3n(C3CC3)c2=O)c2ccccc21`?
Tau fil binding: -10%; Hsp90 Hop PPI: -3%; DNA Pol III inh: -5%; BRCT PPI green: -2%; BRCT PPI red: -1%; TsaE inh: inactive

What do the screens show for `COc1ccc(-c2cc(C(=O)N/N=C\c3cc(OC)c(OC)c(OC)c3)[nH]n2)cc1`?
BRCT PPI green: 1%; BRCT PPI red: 2%

What do the screens show for `Cc1ccc(NC(=O)CCCCCC2NC(=O)NC2C)cc1` (centres undefined)?
Tau fil binding: 7%; Hsp90 Hop PPI: 0.013µM*; DNA Pol III inh: -2%; BRCT PPI green: 2%; BRCT PPI red: 0%; TsaE inh: inactive; Hsp90 TPR2A CRC: -99*[alpha-screen platform artifact]

Results for N#Cc1sc2nc3c(c(-c4ccco4)c2c1N)CCCC3 ?
Tau fil binding: 3.2µM*; Hsp90 Hop PPI: -3%; DNA Pol III inh: -16%; BRCT PPI green: 35%; BRCT PPI red: 6%; TsaE inh: inactive

Results for O=c1c2ccccc2nc(-c2ccccc2)n1CCN1CCOCC1 ?
Tau fil binding: -8%; Hsp90 Hop PPI: 0%; DNA Pol III inh: -2%; BRCT PPI green: 2%; BRCT PPI red: -1%; TsaE inh: inactive

What do the screens show for `Cc1ccc(CNC(=O)C2CNc3cc(C)ccc3O2)cc1` (centres undefined)?
Tau fil binding: -5%; Hsp90 Hop PPI: -10%; DNA Pol III inh: -9%; BRCT PPI green: -2%; BRCT PPI red: 1%; TsaE inh: inactive

What do the screens show for `CCCCNC(=O)CSc1nc2ccccc2c(=O)n1C1CCCC1`?
Tau fil binding: -1%; Hsp90 Hop PPI: 1%; DNA Pol III inh: -3%; BRCT PPI green: -1%; BRCT PPI red: -2%; TsaE inh: inactive; Hsp90 TPR2A CRC: -100*[alpha-screen platform artifact]

Results for Cc1ccc(N=Cc2ccc(O)cc2O)cc1F ?
Tau fil binding: -30%; Hsp90 Hop PPI: -3%; DNA Pol III inh: 0%; BRCT PPI green: -1%; BRCT PPI red: 0%; TsaE inh: inactive

Results for O=C(CN1C(=O)CCC1=O)Nc1nc(-c2ccccn2)cs1 ?
Tau fil binding: -3%; Hsp90 Hop PPI: 2.5µM*; DNA Pol III inh: -3%; BRCT PPI green: -1%; BRCT PPI red: 0%; TsaE inh: inactive; Hsp90 TPR2A CRC: -100*[alpha-screen platform artifact]
